USP30 inh = blocks human USP30 ubiquitin-rhodamine cleavage; Q70CQ3; purified USP30, Ub-rhodamine cleavage fluorescence; inhibition, % at 25 µM; 47,000 compounds, 5.3% hits; AID 1645860
USP17 inh = blocks human USP17 ubiquitin-rhodamine cleavage; inhibition, % at 50 µM; A8MUK1; purified USP17, Ub-rhodamine cleavage fluorescence, 3 h; 47,000 compounds, 6.5% hits; AID 1645855
USP28 block = inhibitors of human USP28 deubiquitinase; Q96RU2; purified USP28, Ub-rhodamine cleavage fluorescence, 30 min; inhibition, % at 25 µM; 47,000 compounds, 3% hits; AID 1645857
OTUD3 inh = inhibitors of human OTUD3 deubiquitinase | purified OTUD3, Ub-rhodamine fluorescence, 2 h | AID 1645858 | Q5T2D3 | inhibition, % at 25 µM | 47,000 compounds, 0.7% hits
Target sequence (Q5T2D3 whole entry, looked up): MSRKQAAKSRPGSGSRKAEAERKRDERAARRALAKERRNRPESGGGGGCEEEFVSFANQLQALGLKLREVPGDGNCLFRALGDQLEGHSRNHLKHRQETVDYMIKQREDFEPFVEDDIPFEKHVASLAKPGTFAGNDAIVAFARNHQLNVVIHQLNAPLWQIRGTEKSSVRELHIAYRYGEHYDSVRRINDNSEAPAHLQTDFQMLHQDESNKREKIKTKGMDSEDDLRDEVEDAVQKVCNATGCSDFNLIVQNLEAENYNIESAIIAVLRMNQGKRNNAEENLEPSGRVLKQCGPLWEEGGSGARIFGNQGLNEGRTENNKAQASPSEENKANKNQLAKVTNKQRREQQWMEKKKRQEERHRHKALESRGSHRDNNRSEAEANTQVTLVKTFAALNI
Numbers stand for hits. Sampled rows, rich in hits. Any-hit rate of the full collection: about 12%. No stated cut-off is given here; in the data, active means inhibition above about 30%; inactive means the rest.

How did CN(C)CC1CCC2(COCCN(C(=O)c3ccccn3)C2)O1 (centres undefined) do in these assays?
USP30 inh: inactive; USP17 inh: inactive; USP28 block: inactive; OTUD3 inh: inactive

Results for Cc1cccc(NC(=O)c2ccc(N3C(=O)C(C)CS3(=O)=O)cc2)c1C (centres undefined) ?
USP17 inh: 34; OTUD3 inh: inactive

How did COc1ccc(/C=C/c2cc(OC)cc(=O)o2)cc1 do in these assays?
USP30 inh: 32.3; USP17 inh: 30.1; USP28 block: inactive; OTUD3 inh: inactive

How did O=C(Nc1ccccc1N1CCOCC1)c1c2c(nc3ccccc13)CCN(Cc1ccccc1)C2 do in these assays?
USP30 inh: inactive; USP17 inh: inactive; USP28 block: inactive; OTUD3 inh: inactive

What do the screens show for `CCCNC(=O)[C@H](Cc1ccccc1)NC(=O)N1CCn2c1nc1ccccc12`?
USP30 inh: 39.3; USP17 inh: 40.3; USP28 block: inactive; OTUD3 inh: inactive

What do the screens show for `CCN1CCN(CC2CCN(S(=O)(=O)c3ccc(C)c(F)c3)CC2)CC1`?
USP30 inh: inactive; USP17 inh: inactive; USP28 block: inactive; OTUD3 inh: inactive

How did COc1ccc(-c2noc(C3CCCN3C(=O)Nc3cccc(C)c3)n2)cc1 (centres undefined) do in these assays?
USP30 inh: inactive; USP17 inh: inactive; USP28 block: inactive; OTUD3 inh: inactive

Results for COc1ccc(-c2noc(-c3ccc(N4CCC5(CC4)OCCO5)nc3)n2)cc1 ?
USP30 inh: 34; USP17 inh: inactive; USP28 block: inactive; OTUD3 inh: inactive

How did O=c1cc(CN2CCN(Cc3ccccc3)CC2)c2cc3c(cc2o1)CCC3 do in these assays?
USP30 inh: inactive; USP17 inh: inactive; USP28 block: inactive; OTUD3 inh: inactive

Results for c1ccc2oc(-c3cn[nH]c3)nc2c1 ?
USP30 inh: 31; USP17 inh: inactive; USP28 block: inactive; OTUD3 inh: inactive

What do the screens show for `CC(C)C[C@@H]1NC(=O)[C@H](Cc2ccccc2)N(C)C(=O)[C@H](C)NC(=O)c2ccccc2NC(=O)[C@H](Cc2ccc(O)cc2)N(C)C1=O`?
USP30 inh: inactive; USP17 inh: 41.0; USP28 block: inactive; OTUD3 inh: inactive

What do the screens show for `Cc1cccc(-n2nc3c(c2NC(=O)/C=C\c2ccccc2)CS(=O)(=O)C3)c1C`?
USP30 inh: inactive; USP17 inh: inactive; USP28 block: inactive; OTUD3 inh: inactive

How did COc1ccc(OCC(=O)N2CCc3cc(-c4noc(C)n4)ccc32)cc1 do in these assays?
USP30 inh: inactive; USP17 inh: 35; USP28 block: inactive; OTUD3 inh: inactive

What do the screens show for `Cc1ccc(NC(=O)CCC(=O)Nc2ccc3nc(N4CCCCC4)cc(C)c3c2)c(Br)c1`?
USP30 inh: 34; USP17 inh: 63; USP28 block: inactive; OTUD3 inh: inactive

How did Fc1cccc(Cn2cc(-c3noc(-c4ccncc4)n3)nn2)c1 do in these assays?
USP30 inh: inactive; USP17 inh: 66; USP28 block: inactive; OTUD3 inh: inactive

What do the screens show for `COc1ccc(CNC(=O)CNc2cc(C)nc3nc(-c4cccnc4)nn23)cc1`?
USP30 inh: 31; USP17 inh: inactive; USP28 block: inactive; OTUD3 inh: inactive

How did Cc1ccccc1NC(=O)Cn1cnc(-c2noc(-c3ccncc3)n2)c1 do in these assays?
USP30 inh: inactive; USP17 inh: inactive; USP28 block: inactive; OTUD3 inh: inactive

Results for O=C(NC(Cc1ccccc1)c1nc2ccccc2[nH]1)c1ccc2ccccc2n1 (centres undefined) ?
USP30 inh: inactive; USP28 block: inactive; OTUD3 inh: inactive

Results for Cn1c(=O)c(C(=O)Nc2ccc(Br)cc2)nc2ccccc21 ?
USP30 inh: 34; USP17 inh: inactive; USP28 block: inactive; OTUD3 inh: inactive

Results for Fc1ccc(-c2noc(-c3nnc(NCc4cccnc4)c4ccccc34)n2)cc1 ?
USP30 inh: inactive; USP17 inh: 75; USP28 block: inactive; OTUD3 inh: inactive

Results for Cc1ccc(CNC(=O)c2cc(-c3ccccc3)nn2-c2ccccc2)cc1 ?
USP30 inh: 34; USP17 inh: inactive; USP28 block: inactive; OTUD3 inh: inactive

How did COc1ccc(Cl)cc1NC(=O)c1cc(-c2ccncc2)n[nH]1 do in these assays?
USP30 inh: inactive; USP17 inh: inactive; USP28 block: inactive; OTUD3 inh: inactive

What do the screens show for `Cc1ccc2nnc(-c3ccccc3)c(C(=O)N3CCN(c4ccccn4)CC3)c2c1`?
USP30 inh: inactive; USP17 inh: 50; USP28 block: inactive; OTUD3 inh: inactive

Results for CC1(C)C(=O)CC[C@@]2(C)C1CC[C@]1(C)C2CC[C@@H]2[C@H]3[C@H]4OC[C@@]3(CCC4(C)C)CC[C@]21C (some centres undefined) ?
USP30 inh: 30.5; USP17 inh: inactive; USP28 block: inactive; OTUD3 inh: inactive

How did Cc1nc(-c2ccccc2)sc1C(=O)CSc1ccc(F)cc1 do in these assays?
USP30 inh: 32; USP17 inh: inactive; USP28 block: inactive; OTUD3 inh: inactive

Results for CC(C)CCN1Cc2c(C(=O)Nc3ccccc3)ncn2-c2ccccc2S1(=O)=O ?
USP30 inh: inactive; USP17 inh: inactive; USP28 block: inactive; OTUD3 inh: inactive

What do the screens show for `C[C@@H]1CC[C@H]2C(C)(C)[C@H](O)[C@@H](O)C[C@]2(C)[C@@]12Cc1c(O)cc3c(c1O2)CNC3=O`?
USP30 inh: inactive; USP17 inh: inactive; USP28 block: inactive; OTUD3 inh: inactive

Results for COc1cccc(Nc2ncnc3c2nnn3C)c1 ?
USP30 inh: inactive; USP17 inh: inactive; USP28 block: inactive; OTUD3 inh: inactive

What do the screens show for `O=C(COc1ccc2c(c1)OCO2)N1CCN(c2ncc(C(F)(F)F)cc2Cl)CC1`?
USP30 inh: inactive; USP17 inh: inactive; USP28 block: inactive; OTUD3 inh: inactive

Results for Cc1oc(-c2[nH]ncc2C(=O)N2CCOCC2)cc1S(=O)(=O)NCC(C)C ?
USP30 inh: inactive; USP17 inh: inactive; USP28 block: inactive; OTUD3 inh: inactive

What do the screens show for `Cc1cc(C2CCCN2C(=O)c2cc(-c3ccc4c(c3)OCO4)on2)on1` (centres undefined)?
USP30 inh: inactive; USP17 inh: inactive; USP28 block: inactive; OTUD3 inh: inactive

What do the screens show for `O=C1CCSc2c1cccc2C(=O)Nc1cccc(C(F)(F)F)c1`?
USP30 inh: inactive; USP17 inh: inactive; USP28 block: inactive; OTUD3 inh: inactive

Results for CC(=O)Nc1ccc(-c2nc(Cn3cc(C)cn3)c(C)o2)cc1 ?
USP30 inh: inactive; USP17 inh: inactive; USP28 block: 33; OTUD3 inh: inactive

Results for CCOc1ccccc1Nc1nc2ccccc2n2cnnc12 ?
USP30 inh: inactive; USP17 inh: 39; USP28 block: inactive; OTUD3 inh: inactive

What do the screens show for `CCOC(=O)c1cccc(NC(=O)Cc2cccc3ccccc23)c1`?
USP30 inh: inactive; USP17 inh: inactive; USP28 block: inactive; OTUD3 inh: inactive

Screening results deposited in PubChem by Buhrlage Lab, Dana-Farber Cancer Institute and Novartis Institutes for BioMedical Research (Cambridge, Mass).
